Bioassay records as filed in PubChem.
KinaseGlo FLuc: Counterscreen for Luciferase (Kinase-Glo TM) Inhibition; Luciferin 4-monooxygenase (Photuris pensylvanica), Q27757; Kinase-Glo luciferase, ATP luminescence, 8 min; Potency, µM (series often up to 38.3 µM), inactives show at the highest dose activity change, negative = inhibition, hits mostly inhibitors; 200,000 compounds, 0.28% hits; further: nearly all actives have a fitted effect of over 60% in size
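Compound is pinned into ATP-containing buffer (10 uM ATP, imidazole pH 7.2, 7 mM MgCl2). Kinase-Glo luciferase reagent is then added. Light output is recorded following an 8-min room-temperature incubation.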
RORg inh: qHTS for inhibitors of ROR gamma transcriptional activity | Nuclear receptor ROR-gamma (Mus musculus), P51450 | Drosophila S2 Gal4-RORgamma UAS-luciferase reporter, 20 h | Potency, µM (series often up to 53.6 µM), without a hit: at the highest dose activity change, negative = inhibition, actives largely listed as inhibitors | 310,000 compounds, 5.4% hits | AID 2551, 2010; further: nearly all actives have a fitted effect of over 60% in size
Target sequence (P51450 whole entry, looked up, the tested form may be a part): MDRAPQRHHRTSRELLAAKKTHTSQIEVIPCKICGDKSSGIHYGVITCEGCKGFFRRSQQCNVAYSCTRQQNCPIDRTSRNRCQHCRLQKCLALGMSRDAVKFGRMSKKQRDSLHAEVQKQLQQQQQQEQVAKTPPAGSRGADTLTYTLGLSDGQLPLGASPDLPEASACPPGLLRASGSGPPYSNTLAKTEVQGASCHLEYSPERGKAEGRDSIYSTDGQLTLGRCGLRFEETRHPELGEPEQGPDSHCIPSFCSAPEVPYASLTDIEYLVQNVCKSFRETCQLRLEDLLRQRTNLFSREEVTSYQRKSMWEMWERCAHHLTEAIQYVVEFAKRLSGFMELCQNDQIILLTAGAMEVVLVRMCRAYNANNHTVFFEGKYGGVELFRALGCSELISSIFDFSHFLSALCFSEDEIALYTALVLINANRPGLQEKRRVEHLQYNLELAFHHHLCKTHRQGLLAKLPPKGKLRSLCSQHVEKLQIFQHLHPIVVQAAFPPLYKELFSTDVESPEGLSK
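Schneider cells (Drosophila), stable Gal4 DBD–ROR gamma + UAS-luc; 1 hr cmpd preincubation; Cu2+ induction 700 uM final; 20 hr ambient; luminescence.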
VP16 counter: VP16 counterscreen qHTS for inhibitors of ROR gamma transcriptional activity; AID 2546, 2010; Drosophila S2 Gal4-VP16 UAS-luciferase, luminescence, 20 h; Potency, µM (top dose mostly 53.6 µM), for the others: at the top dose activity, negative = inhibition, most hits filed as inhibitors; 310,000 compounds, 3.5% hits;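 further: Gal4-VP16 expression switched on by copper sulfate through the metallothionein promoter; nearly all actives have a fitted effect of over 50% in size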
An asterisk follows results filed as active; [ ] = another dose, or the depositor's remark. Most compounds without a hit are left out; they make up all but 6.4% or so of the library. The call rests on the fitted dose curve; in most records, active means well fitted curve in the direction sought with a large enough effect; inconclusive means small, poorly fitted or top-dose-only effect, or another doubt; inactive means no such curve, though single readings can be large; an effect the other way counts as inactive or inconclusive. On the % scale 0 is the no-effect control and ±100 the full control effect; potency means the concentration at half of the fitted maximal effect.

What do the screens show for `COC(=O)C(C(=O)OC)[C@@H](NC(=O)OCc1ccccc1)c1ccccc1`?
KinaseGlo FLuc: -6%; RORg inh: -7%; VP16 counter: -7%

What do the screens show for `O=C(Nc1nc2c(s1)CCCC2)Oc1ccccc1`?
KinaseGlo FLuc: 1%; RORg inh: -29%; VP16 counter: -23%

What do the screens show for `Cc1cc(OC(F)F)ccc1NC(=S)NCCc1ccccc1`?
RORg inh: 7.9µM*; VP16 counter: 10µM*

Results for CC(C)C[C@H](NC(=O)[C@H](CCCCN)NC(=O)CNC(=O)[C@H](CC(C)C)NC(=O)[C@@H](NC(=O)[C@@H]1CSSC[C@H](N)C(=O)N[C@@H](CO)C(=O)N[C@@H](CC(N)=O)C(=O)N[C@@H](CC(C)C)C(=O)N[C@@H](CO)C(=O)N[C@@H]([C@@H](C)O)C(=O)N1)C(C)C)C(=O)N[C@@H](CO)C(=O)N[C@@H](CCC(N)=O)C(=O)N[C@@H](CCC(=O)O)C(=O)N[C@@H](CC(C)C)C(=O)N[C@@H](Cc1cnc[nH]1)C(=O)N[C@@H](CCCCN)C(=O)N[C@@H](CC(C)C)C(=O)N[C@@H](CCC(N)=O)C(=O)N[C@H](C(=O)N[C@@H](Cc1ccc(O)cc1)C(=O)N1CCC[C@H]1C(=O)N[C@@H](CCCNC(=N)N)C(=O)N[C@H](C(=O)N[C@@H](CC(N)=O)C(=O)N[C@H](C(=O)NCC(=O)N[C@@H](CO)C(=O)NCC(=O)N[C@H](C(=O)N1CCC[C@H]1C(N)=O)[C@@H](C)O)[C@@H](C)O)[C@@H](C)O)[C@@H](C)O ?
RORg inh: 7%; VP16 counter: -5%

What do the screens show for `Cc1ccccc1NC(=S)NCCO`?
KinaseGlo FLuc: 1%; RORg inh: 24%; VP16 counter: -3%

Results for OCC(O)CS (configuration not stated) ?
RORg inh: -14%[10 µM]; VP16 counter: 5%

Results for Cn1cccc1/C=N/NC(=O)Cc1cccc2ccccc12 ?
KinaseGlo FLuc: -5%; RORg inh: inconclusive; VP16 counter: 14µM*

What do the screens show for `Cc1cccc(-n2cc(-c3ccc([N+](=O)[O-])cc3)[nH]c2=S)c1`?
KinaseGlo FLuc: 2%; RORg inh: 7.1µM*; VP16 counter: 4µM*

What do the screens show for `CCOC(=S)SCc1cn2ccc(C)cc2n1`?
KinaseGlo FLuc: -3%; RORg inh: 14µM*; VP16 counter: inconclusive

How did O=C(O)c1ccc(COc2ccc3ccccc3c2)o1 do in these assays?
RORg inh: 14%; VP16 counter: 17%

What do the screens show for `O=C(N/N=C/c1ccc2c(c1)OCO2)c1ccc(COc2cccc3cccnc23)cc1`?
KinaseGlo FLuc: 0%; RORg inh: -29%; VP16 counter: -17%

What do the screens show for `O=C(N/N=C/c1ccc(OCC(=O)N2CCOCC2)cc1)c1ccccc1Cl`?
KinaseGlo FLuc: 0%; RORg inh: 5%; VP16 counter: 7%

How did Cc1cccc(NC(=S)NC2CC3CCCC(C2)N3Cc2ccccc2)c1C (configuration not stated) do in these assays?
KinaseGlo FLuc: 3%; RORg inh: 14µM*; VP16 counter: inconclusive

How did COc1cccc(-c2nnn(CCC(=O)O)n2)c1 do in these assays?
KinaseGlo FLuc: 12%; RORg inh: -9%; VP16 counter: -13%

What do the screens show for `N#C/C(=C/Nc1ccccc1F)S(=O)(=O)c1ccc(Cl)cc1`?
RORg inh: 37%; VP16 counter: -1%

How did COc1ccc(C2=C(C)CC(C)(C)NC2=O)cc1OC do in these assays?
KinaseGlo FLuc: -3%; RORg inh: 5%; VP16 counter: -9%

Results for Cn1c(=O)[nH]c(=O)c2c1nc(NC1CCCC1)n2Cc1ccccc1 ?
RORg inh: -2%[1.91 µM]; VP16 counter: 26%

How did COc1cc(/C=C2\SC(=S)N(NC(=O)c3ccc(O)cc3)C2=O)ccc1O do in these assays?
RORg inh: 11µM*; VP16 counter: inconclusive

What do the screens show for `Cc1ccc(CNC(=O)c2cc(=O)c3ccc(C)cc3o2)cc1`?
RORg inh: 12%; VP16 counter: 5%

What do the screens show for `CCN1CCCC1CNC(=O)Cn1nc(C)n2nc(-c3ccccc3)cc2c1=O` (configuration not stated)?
RORg inh: -1%; VP16 counter: 3%

How did Cc1ccc(C(=O)NCCC(=O)N2CCC3(CC2)NCCc2[nH]cnc23)cc1C do in these assays?
RORg inh: -2%; VP16 counter: 0%

What do the screens show for `O=C(NC(=S)Nc1ccccc1Br)C1CCCC1`?
RORg inh: 3.2µM*; VP16 counter: 7.1µM*

Results for COC(=O)CN(c1ccccc1)S(=O)(=O)c1cc(Br)ccc1OC ?
RORg inh: 7%; VP16 counter: 3%

Results for COc1cccc(CNC(=S)Nc2cc(OC)ccc2OC)c1 ?
KinaseGlo FLuc: 1%; RORg inh: 13µM*; VP16 counter: inconclusive

Results for CCOC(=O)c1sc(NC(=S)NC(=O)c2ccco2)nc1C ?
KinaseGlo FLuc: -2%; RORg inh: inconclusive; VP16 counter: 0%

How did COc1ccccc1/C=C/C=N/n1c(-c2ccc(C)cc2)n[nH]c1=S do in these assays?
KinaseGlo FLuc: -2%; RORg inh: 1.1µM*; VP16 counter: 2.8µM*

Results for N=c1oc2cc(O)ccc2cc1C(=O)Nc1ccc(Cl)cc1 ?
RORg inh: 2.2µM*; VP16 counter: 2µM*

How did CN(N=O)C(=O)N[C@H]1C(O)OC(CO)[C@@H](O)[C@H]1O (some centres not stated) do in these assays?
KinaseGlo FLuc: 0%; RORg inh: -17%; VP16 counter: -8%

Results for COC(=O)C1(C)C=C2C(=C(c3ccccc3)C(=O)C2C)CN1 (configuration not stated) ?
KinaseGlo FLuc: 1%; RORg inh: 2%; VP16 counter: 25%

Results for CN1CCN(c2ccccc2NC(=O)c2cccc([N+](=O)[O-])c2)CC1 ?
KinaseGlo FLuc: -2%; RORg inh: 1%; VP16 counter: 7%

What do the screens show for `Cc1nn(-c2nc3ccccc3[nH]2)c(N)c1-c1ccc(Cl)cc1`?
KinaseGlo FLuc: -2%; RORg inh: 1.3µM*; VP16 counter: 3.2µM*

Results for C=CCN1C(=O)/C(=C\C(C)=C\c2ccccc2)SC1=S ?
RORg inh: inconclusive; VP16 counter: 28%

How did CCOC(=O)C1=C(c2ccccc2)NC(=S)NC1C (configuration not stated) do in these assays?
KinaseGlo FLuc: -1%; RORg inh: 10µM*; VP16 counter: inconclusive

How did Cc1cccc(C=Nc2ccc3c4c(cccc24)CC3)c1O do in these assays?
KinaseGlo FLuc: 0%; RORg inh: -38%; VP16 counter: -4%

What do the screens show for `O=C(N/N=C/c1cccs1)c1ccc2c(c1)OCO2`?
KinaseGlo FLuc: -10%; RORg inh: 14µM*; VP16 counter: inconclusive

Results for O=C(c1ccc(Br)cc1)c1sc(N2CCOCC2)nc1-c1ccccc1 ?
KinaseGlo FLuc: 2%; RORg inh: 4%; VP16 counter: -5%

Results for COc1ccccc1-n1cc(-c2ccc(Br)cc2)[nH]c1=S ?
RORg inh: 4.5µM*; VP16 counter: 10µM*

What do the screens show for `c1ccc2[nH]c(CSc3ncnc4c3oc3ccccc34)nc2c1`?
KinaseGlo FLuc: -5%; RORg inh: inconclusive; VP16 counter: -15%

Results for O=C(CC12CC3CC(CC(C3)C1)C2)NC(=S)NCc1ccccc1 ?
RORg inh: 2µM*; VP16 counter: 1.6µM*

Results for COc1ccc(C(=O)Nc2nc3ccccc3[nH]2)cc1OC ?
KinaseGlo FLuc: -2%; RORg inh: 11µM*; VP16 counter: 10µM*

What do the screens show for `Cc1ccc(C)c(NC(=O)CSc2n[nH]c(-c3ccccn3)n2)c1`?
RORg inh: 6.3µM*; VP16 counter: inconclusive

How did O=S(=O)(O)c1cc(N=Nc2cccc3ccccc23)c(O)c2ncccc12 do in these assays?
KinaseGlo FLuc: -12%[7.66 µM]
